Results filed as inconclusive are left out. Calls of active or inactive are those of the source. Calls follow the shape of the dose curve; as a rule, active = well fitted curve in the direction sought with a large enough effect; inconclusive = small, poorly fitted or top-dose-only effect, or another doubt; inactive = no such curve, though single readings can be large; an effect the other way counts as inactive or inconclusive.
What was measured:
[1] = target: Glutathione peroxidase 1 (Homo sapiens) (UniProt P07203); experiment: Primary qHTS Assay for Inhibitors of Recombinant Selenoprotein Glutathione Peroxidase 1 (GPX1) (AID 1845191); also: nearly all actives have a fitted effect of over 65% in size; as to activity, negative = inhibition: % is scaled to controls: 0 for no effect and ±100 for the full control effect
How it was run: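 10 nM GPX1 + cpd, 30 min RT; start w/ 1 mM GSH, 0.5 mM cumene hydroperoxide, 0.5 mM NADPH, 100 nM GR, 0.01% BSA; buffer 50 mM Tris-HCl pH 7.5, 2 mM EDTA, 150 mM NaCl; Fl 340/450, 0 & 15 min.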

[2] = target: Phospholipid hydroperoxide glutathione peroxidase GPX4 (Homo sapiens) (UniProt P36969); experiment: Primary qHTS Assay for Inhibitors of Recombinant Selenoprotein Glutathione Peroxidase 4 (GPX4) (AID 1845192); also: nearly all actives have a fitted effect of over 65% in size
How it was run: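 NADPH consumption, followed by fluorescence at 340/450 nm between 0 and 15 min, reports GPX4 activity via coupled glutathione reductase (100 nM). Enzyme 200 nM was pre-exposed to compound 30 min; 0.5 mM cumene hydroperoxide and 1 mM GSH served as substrates.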

[3] = target: Luciferin 4-monooxygenase (Photinus pyralis) (UniProt P08659); experiment: Primary firefly luciferase (FLuc) qHTS assay for identification of artifact compounds. (AID 1845220); also: nearly all actives have a fitted effect of over 60% in size
How it was run: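 Compounds sat 15 min at room temperature with 10 uM luciferin and 10 uM ATP (pH 7.6 Tris acetate). Firefly luciferase (10 nM final) was then added, and luminescence was read 5 min later. Data normalized to no-enzyme and DMSO controls were Hill-fitted.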

[4] = Primary fluorescence-based thiol-reactive (MSTI) qHTS assay for identification of artifact compounds. (AID 1845221);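 also: series mostly up to about 54 µM; thiol-reactive compounds lower the probe fluorescence signal; nearly all actives have a fitted effect of over 65% in size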
How it was run: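 MSTI probe at 4 uM final in 2% DMSO/PBS pH 7.4; compounds, 1 h at room temperature in dark. Fluorescence Ex/Em 525/598 nm, normalised to Acetyl-MSTI and MSTI, fitted to 4-parameter Hill.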

[5] = test system: Nanoluciferase (engineered Oplophorus gracilirostris luciferase); experiment: Primary Nanoluciferase (NLuc) qHTS assay for identification of artifact compounds. (AID 1845222);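 also: series mostly up to about 54 µM; 0% = DMSO and -100% = no enzyme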
How it was run: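 Luminescence from secreted NLuc (filtered, 1:55-diluted S16 cell medium) read 5 min after Nano-Glo substrate; compounds preincubated 15 min, RT. Hill fits of inhibition normalized to DMSO and no-enzyme.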

Sequence of Glutathione peroxidase 1 (Homo sapiens) (P07203 whole entry, looked up): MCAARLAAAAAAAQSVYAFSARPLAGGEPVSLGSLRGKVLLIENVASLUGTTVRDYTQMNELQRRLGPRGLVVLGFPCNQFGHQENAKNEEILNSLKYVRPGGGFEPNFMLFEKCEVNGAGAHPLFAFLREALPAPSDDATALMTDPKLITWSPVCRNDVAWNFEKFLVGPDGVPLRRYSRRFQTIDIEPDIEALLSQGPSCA
Sequence of Phospholipid hydroperoxide glutathione peroxidase GPX4 (Homo sapiens) (P36969 whole entry, looked up): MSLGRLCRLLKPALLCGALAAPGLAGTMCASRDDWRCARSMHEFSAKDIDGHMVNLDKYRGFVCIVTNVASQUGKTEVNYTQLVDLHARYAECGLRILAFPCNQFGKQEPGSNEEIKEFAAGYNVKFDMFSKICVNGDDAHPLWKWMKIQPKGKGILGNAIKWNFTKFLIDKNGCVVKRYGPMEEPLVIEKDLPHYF

O=C(O)c1ccnc2cc(C(OCCN3CCCCC3)c3ccccc3Cl)[nH]c12 (stereo not given)
inactive: Potency [1] | Potency [2] | Potency [3] | Potency [4] | outcome [5]

CCc1c(C(=O)C(N)=O)c2c(OCC(=O)OC)cccc2n1Cc1ccccc1
inactive: Potency [1] | Potency [2] | Potency [3] | Potency [4] | outcome [5]

N#C[C@@H](O[C@@H]1O[C@H](CO[C@@H]2O[C@H](CO)[C@@H](O)[C@H](O)[C@H]2O)[C@@H](O)[C@H](O)[C@H]1O)c1ccccc1
inactive: Potency [1] | Potency [2] | Potency [3] | Potency [4] | outcome [5]

C=CC(C)(C)c1[nH]c2cccc3c2c1C[C@@H]1[C@@H]3[C@@H](OC(C)=O)[C@H](C)CN1C
inactive: Potency [1] | Potency [2] | Potency [3] | Potency [4] | outcome [5]

CC12CCC3C(CCC4(O)CC(O)CCC34C=O)C1(O)CCC2C1=CC(=O)OC1 (stereo not given)
inactive: Potency [1] | Potency [2] | Potency [3] | Potency [4] | outcome [5]

C=C(CO)C(=O)O[C@H]1C/C(C)=C/CC/C(CO)=C/[C@H]2OC(=O)C(=C)[C@H]12
inactive: Potency [1] | Potency [2] | Potency [3] | Potency [4] | outcome [5]

C1=C2CCCN[C@H]2[C@@H]2C[C@H]1[C@H]1CCCCN1C2
inactive: Potency [1] | Potency [2] | Potency [3] | Potency [4] | outcome [5]

Cc1cc(C(=O)CN2CCCC2)c(C)n1-c1ccc(F)cc1
inactive: Potency [1] | Potency [2] | Potency [3] | Potency [4] | outcome [5]

COC1CC(OC2CCC3(C)C(=CCC4C3CCC3(C)C(C(C)OC5OC(COC6OC(CO)C(O)C(O)C6O)C(O)C(O)C5O)CCC43O)C2)OC(C)C1OC1OC(C)C(O)C(OC)C1O (stereo not given)
inactive: Potency [1] | Potency [2] | outcome [3] inactive [at 11.6 µM] | activity change, negative = thiol reactive [4] 0.542% [at 11.5 µM] | activity, negative = inhibition [5] 2.42% [at 11.6 µM]

Cn1ncnc1COc1nn2c(-c3c(F)cccc3F)nnc2cc1C1CCC1
inactive: Potency [1] | Potency [2] | Potency [3] | Potency [4] | outcome [5]

OCCCCC#Cc1cncc(OC[C@@H]2CCN2)c1
inactive: Potency [1] | Potency [2] | Potency [3] | Potency [4] | outcome [5]

CC(C)C1(OO)C=C2C(=O)CC3C(C)(C(=O)O)CCCC3(C)C2CC1 (stereo not given)
inactive: Potency [1] | Potency [2] | Potency [3] | Potency [4] | outcome [5]

CCN1CC2(COC)C3[C@@H](OC)C4C1C3(C1C[C@]3(O)[C@H](OC(=O)c5ccccc5)C1[C@]4(OC(C)=O)[C@@H](O)[C@@H]3OC)[C@H](OC)C[C@H]2O (stereo not given in full)
inactive: Potency [1] | Potency [2] | Potency [3] | Potency [4] | outcome [5]

COc1cc(CCNCc2ccccc2O)c(OC)cc1C#N
inactive: Potency [1] | Potency [2] | Potency [3] | Potency [4] | outcome [5]

COC1C(O)C(C)OC(OC2C(CO)O[C@@H](O[C@@H]3CC4CCC5C(CC[C@]6(C)[C@@H](C7=CC(=O)OC7)CC[C@]56O)[C@@]4(C)[C@H](O)C3)C(O)C2O)C1O (stereo not given in full)
inactive: Potency [1] | Potency [2] | Potency [3] | Potency [4] | outcome [5]

COC1C(O)C(OC2CCC3(C=O)C(CCC4C3CCC3(C)C(C5=CC(=O)OC5)CCC43O)C2)OC(C)C1OC1OC(CO)C(O)C(O)C1O (stereo not given)
inactive: Potency [1] | Potency [2] | Potency [3] | Potency [4] | outcome [5]

C[C@@](O)(COc1ccc(C#N)cc1)C(=O)Nc1ccc(C#N)c(C(F)(F)F)c1
inactive: Potency [1] | Potency [2] | Potency [3] | Potency [4] | outcome [5]

C/C=C(\C)C(=O)OC1C(C)OC(OC2C(C)OC(OC3CCC4(C)C(=CCC5C4CCC4(C)C(C(C)OC6OC(COC7OC(CO)C(O)C(O)C7O)C(O)C(O)C6O)CCC54O)C3)CC2OC)C(O)C1OC (stereo not given)
inactive: Potency [1] | Potency [2] | outcome [3] inactive [at 11.6 µM] | activity change, negative = thiol reactive [4] 16.4% [at 11.5 µM] | activity, negative = inhibition [5] 0% [at 11.6 µM]

Clc1ccc(OCC2=NCCN2)cc1Cl
inactive: Potency [1] | Potency [2] | Potency [3] | Potency [4] | outcome [5]

O=C1C[C@@H]2OCC=C3CN4CC[C@]56c7ccccc7N1[C@H]5[C@H]2[C@H]3C[C@H]46
inactive: Potency [1] | Potency [2] | Potency [3] | Potency [4] | outcome [5]

COc1cc(C)[nH]c(=O)c1CNC(=O)c1c(C)n([C@H](C)C2CCOCC2)c2ccccc12
inactive: Potency [1] | Potency [2] | Potency [3] | Potency [4] | outcome [5]

C/C=C(\C)C(=O)OC1CC2C(C)(C)OC(=O)CC(OC(C)=O)C2(C)C2CC(OC(=O)C(C)C)C3(C)C(c4ccoc4)CC4OC43C12C (stereo not given)
inactive: Potency [1] | Potency [2] | Potency [3] | Potency [4] | outcome [5]

CN1[C@H]2C[C@H](OC(=O)[C@H](CO)c3ccccc3)C[C@@H]1[C@@H](O)C2
inactive: Potency [1] | Potency [2] | Potency [3] | Potency [4] | outcome [5]

— PubChem BioAssay (NCATS)
